Cycloheximide cs: affects cycloheximide protein synthesis inhibition readout, counter-screen; max response, %; actives 12% (n = 300,000); AID 2314; cell reporter, cycloheximide protein synthesis inhibition counterscreen; in the data active = max response mostly above about 13%, no sharp cut-off; inactive = mostly below about 14%; note: read at 38.3 µM for the half of the compounds with a filed dose
SARS PLpro yeast: SARS-CoV PLP inhibition in yeast; S. cerevisiae expressing SARS-CoV PLpro, growth rescue; Potency, µM (highest dose often 32.9 µM), usual class: activators; actives 0.19% (n = 330,000); AID 485353; calls by dose curve; note: nearly all actives have a fitted effect of over 55% in size
Pf growth 96h: inhibits malaria parasite growth, 96 h. actives 6.9% (n = 320,000). Potency, µM (series often up to 28.7 µM), most hits filed as inhibitors. P. falciparum luciferase reporter growth, 96 h
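Luminescence readout: decreased luciferase signal marks inhibited growth of reporter-expressing P. falciparum in infected red cells (2% hematocrit, 0.05% parasitemia final), exposed to compound two generations (96 h, 37 C, 5% CO2).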
NS1 function inh: blocks influenza NS1 protein function | Potency, µM (titrated, usually from 46.1 µM) | actives 0.4% (n = 270,000) | AID 2326; calls by dose curve; note: actives are rising curves; nearly all actives have a fitted effect of over 50% in size
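S. cerevisiae expressing influenza A NS1, grown in glucose, washed, then diluted 1:100 into pH 6.0 -URA galactose medium with 23 nl compound. Growth recovery read as OD600; NS1-free strain serves as control.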
Pf growth 48h: inhibits P. falciparum growth in the first generation, 48 h | actives 5.9% (n = 310,000) | AID 504832 | Potency, µM (highest dose often 28.7 µM), hits mostly inhibitors | P. falciparum luciferase growth in erythrocytes, 48 h
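In quantitative HTS format, infected erythrocytes bearing luciferase-reporter parasites were treated for a single generation at 37 C. Luminescence after adding detection reagent served as the growth measure.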
Shiga inhibitor: Shiga toxin inhibition. actives 9.2% (n = 290,000). Vero cells, Shiga toxin protein synthesis inhibition reporter. AID 2315. inhibition, % at 38.7 µM; in the data active = inhibition mostly above about 28%, no sharp cut-off; inactive = mostly below about 43%
Of the large screens only hits and unclear results are named; the others gave an inactive call. Hits are enriched below; roughly 21% of the tested compounds scored in any of these assays. Unless noted, calls come from the whole dose curve; as a rule, active = well fitted inhibition curve with a large enough effect; inconclusive = small, poorly fitted or top-dose-only effect, or another doubt; inactive = no such curve, though single readings can be large or run the other way.

O=C(Nc1nccs1)c1ccc(-c2ccccc2Cl)o1	Cycloheximide cs 44, Pf growth 48h inconclusive, Shiga inhibitor 76
COc1cccc(N2C(C(C)=O)=NN(c3ccccc3)C2c2ccc(N3CCOCC3)cc2)c1 (stereo not drawn)	Cycloheximide cs 64, Pf growth 96h inconclusive, Pf growth 48h 13µM, Shiga inhibitor 69
O=C(NCCCN1CCOCC1)c1cc2ccccc2oc1=O	Pf growth 96h inconclusive
S=C(NCc1ccco1)N1CCC(c2nc3ccccc3o2)CC1	none (no result: NS1 function inh)
COc1ccccc1N1CCN(S(=O)(=O)c2cc(C(F)(F)F)cc(C(F)(F)F)c2)CC1	Pf growth 96h 6.6µM, Pf growth 48h 6.6µM
CCOc1ccc(NC(=S)NNC(=S)Nc2cccc(C(F)(F)F)c2)cc1	Pf growth 96h 13µM, Pf growth 48h inconclusive
Cc1ccc2cc(CCNC(=O)c3cccs3)c(=O)[nH]c2c1C	Cycloheximide cs 45, Shiga inhibitor 47
CCOc1ccccc1CNCCc1ccc2c(c1)OCO2	Pf growth 96h inconclusive
CCOCN(C(=O)Cn1cnc2ccccc21)c1c(C)cccc1CC	Pf growth 48h inconclusive
COc1ccc(NC(=O)C(Sc2ccccc2)c2ccccc2)c(OC)c1 (stereo not drawn)	Pf growth 96h 2.6µM
CC1CCC(NCC(O)c2ccccc2)CC1 (stereo not drawn)	Pf growth 96h 6.6µM (no result: Pf growth 48h)
COCCn1c(SCC(=O)c2cccc(OC)c2)nnc1-c1ccco1	Pf growth 96h 13µM
CC1CCCN(C(=O)CN2C(=O)C(C)Oc3ccccc32)C1 (stereo not drawn)	none
CCOc1ccc(-c2cc(N)n(S(=O)(=O)c3cccc4nsnc34)n2)cc1	Pf growth 96h inconclusive, Pf growth 48h inconclusive
CCOC(=O)c1ccc(CNC(=O)C2CCC(=O)N(CCc3ccccc3)C2)o1 (stereo not drawn)	none
COC(=O)c1sccc1-c1ccc(C(=O)Nc2cccc(Cl)c2)o1	Shiga inhibitor 51
Clc1ccc(/C(Cc2nc3ccccc3[nH]2)=N\Nc2ccccc2)cc1	Cycloheximide cs 37, Pf growth 96h inconclusive, Pf growth 48h inconclusive, Shiga inhibitor 34
COc1cccc(/C=N/NC(=O)C(=O)N2CCCC2)c1OC	none
Cc1cc(C(=O)CSc2nc3ccccc3o2)c(C)n1C1CC1	Cycloheximide cs 53, Shiga inhibitor 27
CC(C)c1ccc(NC2CCCN(C(=O)CCc3cn[nH]c3)C2)cc1 (stereo not drawn)	Pf growth 96h inconclusive
O=C(c1ccco1)N1CCN(Cc2csc(-c3ccccc3Cl)n2)CC1	Cycloheximide cs 50.1, Shiga inhibitor 83.2
O=C1CN(c2nc(-c3cccnc3)nc3scc(-c4ccccc4)c23)CCN1	Cycloheximide cs 19, Pf growth 96h inconclusive, Pf growth 48h inconclusive (no result: NS1 function inh)
Cc1cc(F)ccc1S(=O)(=O)N1CCCOC1CNC(=O)C(=O)NC1CC1 (stereo not drawn)	none
Cc1ccc(-c2csc3nc(SCC(=O)Nc4ccc(Cl)c(C(=O)O)c4)[nH]c(=O)c23)cc1	none
CCOc1cccc(=O)c2c(C)n(CC(=O)c3ccccc3)c(C)c12	Pf growth 48h 8.28µM
COc1ccc(CCNCC(O)c2ccccc2)cc1 (stereo not drawn)	Pf growth 96h inconclusive, Pf growth 48h 9.3µM (no result: NS1 function inh)
O=C1CN(C(=O)COC(=O)C2CCN(S(=O)(=O)c3ccccc3C(F)(F)F)CC2)c2ccccc2N1	Pf growth 48h 3.7µM (no result: Pf growth 96h)
O=C1[C@H]2[C@@H](c3ccc(F)cc3)N3C(=O)N(c4ccc(Br)cc4)C(=O)[C@@]3(Cc3ccccc3)[C@H]2C(=O)N1C1CCCCC1	Pf growth 96h 3.7µM, NS1 function inh inconclusive, Pf growth 48h 3.29µM
COc1ccc2[nH]cc(C(=O)CN3CCC(C)CC3)c2c1	Cycloheximide cs 34.6, Pf growth 96h inconclusive, Shiga inhibitor 76.5
Cc1oc(C)c(C(=O)Nc2ccccc2)c1C	none (no result: SARS PLpro yeast, Pf growth 96h, NS1 function inh, Pf growth 48h)
Cc1cc(C)c(S(=O)(=O)N2CCCCC2C(=O)O)c(C)c1 (stereo not drawn)	none
COc1ccc2nc(/N=C(\N)NC(=O)N3c4ccccc4Sc4ccccc43)nc(C)c2c1	Pf growth 96h inconclusive, NS1 function inh inconclusive, Pf growth 48h inconclusive
CS(=O)(=O)c1ccc(S(=O)(=O)N2CCC(CO)(CCCc3ccccc3)CC2)cc1	Pf growth 96h inconclusive
NC(N)=NCCC[C@H](N)C(=O)N1CCC[C@H]1C(=O)N1CCC[C@H]1C(=O)NCC(=O)N[C@@H](Cc1ccccc1)C(=O)N[C@@H](CO)C(=O)N1CCC[C@H]1C(=O)N[C@@H](Cc1ccccc1)C(=O)O	none (no result: SARS PLpro yeast, Pf growth 96h, NS1 function inh, Pf growth 48h)
CN(Cc1nccn1C)C(=O)c1ccc2nc(Cc3ccccc3F)oc2c1	Cycloheximide cs 55.0, Pf growth 96h inconclusive, Shiga inhibitor 68.7
S=C(NCc1ccccc1)Nc1ccncc1	Pf growth 96h inconclusive, Pf growth 48h inconclusive
COc1ccccc1C1C2=C(N=c3s/c(=C/c4cccc(OCC(=O)O)c4)c(=O)n31)c1ccccc1CC2 (stereo not drawn)	Pf growth 96h inconclusive, NS1 function inh inconclusive, Pf growth 48h 10.4µM
Cc1cc(=O)nc2c3ccccc3n(CC(=O)NCCCN3CCCCC3C)n12 (stereo not drawn)	Pf growth 96h inconclusive
O=c1c(/C=N/N2CCOCC2)c(O)n(-c2ccccc2)c(=S)n1-c1ccccc1	Cycloheximide cs 16.8
CC(NCCC(c1ccccc1)c1ccccc1)c1ccccc1 (stereo not drawn)	Pf growth 96h 11µM, Pf growth 48h 13µM
C=CC[C@H](CC(=O)N[C@H](CO)Cc1ccccc1)C(=O)N[C@H](COC(=O)[C@H](CC=C)CC(=O)OC(C)(C)C)Cc1c[nH]c2ccccc12	none (no result: Cycloheximide cs, Pf growth 96h, NS1 function inh, Pf growth 48h, Shiga inhibitor)
C=CCn1c(CCC(=O)O)ccc1-c1ccccc1	none
COc1ccc(Br)cc1CN(C)CC(=O)Nc1c(Cl)cccc1Cl	SARS PLpro yeast inconclusive, Pf growth 96h inconclusive
CC(=O)c1ccc(OCCCC(=O)N2CCN(S(=O)(=O)c3cccs3)CC2)cc1	Pf growth 96h 9.3µM, Pf growth 48h inconclusive

Source: PubChem
